Screens as filed in PubChem BioAssay.
Hits are enriched below; roughly 5.4% of the tested compounds scored in any of these assays.
GASC-1 inh: blocks human GASC-1 demethylase activity; Q9H3R0; GST-JMJD2C(1-420) H3K9me3 demethylation, DELFIA europium; inhibition, % at 2.35 µM; 330,000 compounds, 0.069% hits;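 active = more than half of a compound's replicate wells show inhibition beyond 50%, single wells judged on their own value; inconclusive = some, but no more than half, of replicates pass 50% inhibition; inactive = no replicate passes 50% inhibition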;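 also: signal counts dimethyl H3K9 product captured on neutravidin plate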
Target sequence (Q9H3R0 1-420 limits assumed): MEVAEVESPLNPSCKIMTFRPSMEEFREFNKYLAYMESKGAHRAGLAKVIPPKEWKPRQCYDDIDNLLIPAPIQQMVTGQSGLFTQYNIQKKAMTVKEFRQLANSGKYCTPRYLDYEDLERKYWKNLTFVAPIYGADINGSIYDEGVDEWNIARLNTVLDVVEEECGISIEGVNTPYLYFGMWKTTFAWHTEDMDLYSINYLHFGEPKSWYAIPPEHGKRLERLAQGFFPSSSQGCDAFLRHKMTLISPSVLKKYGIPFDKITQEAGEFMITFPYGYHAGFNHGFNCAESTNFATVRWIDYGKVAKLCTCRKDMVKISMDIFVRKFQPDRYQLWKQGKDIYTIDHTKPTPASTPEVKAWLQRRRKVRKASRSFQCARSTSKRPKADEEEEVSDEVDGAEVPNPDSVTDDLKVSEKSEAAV
PfM18AAP inh: PfM18AAP enzyme inhibition | recombinant PfM18AAP, H-Glu-NHMec fluorogenic cleavage | inhibition, % at 7.35 µM | 290,000 compounds, 1.2% hits | AID 1822;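 active = inhibition above the campaign mean inhibition over all tested compounds plus 3 SD, cut at about 28% in these data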
Exocytosis inh: lytic granule exocytosis inhibition; TALL-104 LAMP-1 surface exposure, flow cytometry; cells stimulated with thapsigargin and PMA; AID 651702; 360,000 compounds, 0.66% hits; inhibition, % at 10 µM;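 active = inhibition above about 55%, limit read from the data; inconclusive = no clear call, values can overlap the other calls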
SMARCA2 act: SMARCA2 function activation, primary screen | MG213 cells, MMTV-luciferase reporter, dexamethasone, overnight | activation, % at 9.1 µM | 370,000 compounds, 1% hits | AID 652017; in the data active = activation above about 7.8%
beta cell repl: MIN6 beta-cell proliferation induction; proliferation, % at 10 µM; 330,000 compounds, 0.29% hits; MIN6 cells proliferation, ATPlite luminescence, 48 h; cells starved in 0.2% serum; 100% = growth in 10% serum;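 active = compounds whose signal lies at least 3.5 SD above the mean of all wells on their plate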
ALR inh: inhibitors of human sulfhydryl oxidase ALR; P55789; AID 485317; inhibition, % (concentration not given with the values); purified ALR, DTT oxidation, H2O2 HRP-luminol luminescence; 290,000 compounds, 3.8% hits;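 active = mean replicate inhibition above about 79%, with every replicate also reaching it, limit read from the data; inconclusive = only one of the two criteria met; inactive = mean below limit and not every replicate reaching it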
Target sequence (P55789 whole entry, looked up): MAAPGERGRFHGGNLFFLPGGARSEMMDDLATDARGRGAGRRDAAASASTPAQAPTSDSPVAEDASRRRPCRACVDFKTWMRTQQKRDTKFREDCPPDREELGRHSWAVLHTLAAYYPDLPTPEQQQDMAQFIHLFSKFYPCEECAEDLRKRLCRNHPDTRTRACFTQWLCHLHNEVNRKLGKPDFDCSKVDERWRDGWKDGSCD
Numbers stand for hits; i = inactive; ? = inconclusive; nt = no result given.

SMILES	GASC-1 inh	PfM18AAP inh	Exocytosis inh	SMARCA2 act	beta cell repl	ALR inh
Oc1ccccc1N1CCN(c2nnnn2-c2ccccc2)CC1	i	i	i	i	i	99
COc1cc2cc(/C=C/C(=O)c3ccco3)c(Cl)nc2cc1OC	i	i	i	i	i	nt
Cc1cc2n(n1)C(c1ccccc1)Nc1ccccc1-2 (configuration not stated)	nt	i	i	i	i	90.7
CN(C)c1ccc(NC(=O)N2CCOCC2)cc1	i	i	i	i	i	99.0
O=C(NNC(=S)NC(=O)c1cccc([N+](=O)[O-])c1)c1ccc(O)cc1	i	i	i	i	i	88
Cc1nn(-c2ccccc2)c2sc(C(=O)NC3CCCCCC3)cc12	nt	nt	nt	i	nt	nt
CCc1c(O)nc(SCC(=O)N2CCOCC2)n(-c2ccccc2)c1=O	i	i	i	i	i	96
O=C1c2cccc([N+](=O)[O-])c2C(=O)N1C1CCCCC1	i	i	i	i	i	98
CCn1c(C)nc2cc(C(=O)N/N=C/c3ccccc3)ccc21	i	i	i	i	i	i
C/C(O)=C\c1nc2ccccc2oc1=O	i	i	i	i	i	95
CCn1c(C)nc2cc(C(=O)N/N=C/c3ccc(N4CCOCC4)cc3)ccc21	i	i	i	i	i	91.4
CCN(CC)c1ccc(/C=C2\C(=N)N3N=C(CC(=O)N4CCOCC4)SC3=NC2=O)cc1	i	i	i	i	i	98
CC1(C)OC(C)(C)C(=N/O)/C1=N\N	nt	nt	nt	i	nt	nt
CC(C)c1ccc(/C=C2\C(=N)N3N=C(CC(=O)N4CCCCC4)SC3=NC2=O)cc1	i	i	i	i	i	96
CC(c1ccccc1F)n1cc(C(=O)NCCCn2ccnc2)nn1 (configuration not stated)	i	i	i	i	i	i
COC(=O)c1c[nH]c(=O)c2ccccc12	i	i	i	i	i	i
COC(=O)[C@H]1C[C@@]2(C3C=CC=C3)c3ccccc3N[C@H]2N1	nt	nt	nt	i	nt	nt
O=[N+]([O-])c1cc(Br)c(O)c(C=Nc2ccc(N3CCOCC3)cc2)c1	i	i	i	i	i	i
CCS(=O)(=O)c1ccc2oc(=O)c(/C=C(\O)c3ccc(Cl)cc3)nc2c1	i	i	i	i	i	i
O=C(CSc1nnc(COc2ccc(Cl)cc2)n1Cc1ccco1)Nc1cccc2ccccc12	nt	nt	nt	i	nt	nt
C=CCNC(=O)CSc1ncc2c(n1)-c1c(csc1SC)CC2	i	i	i	i	i	nt
Cc1[nH]n(-c2ccccc2)c(=O)c1N=Nc1ccc2c(c1)OCO2	i	i	i	i	i	nt
c1ccc2c(c1)CC/C2=N/Nc1nc2ccccc2[nH]1	i	i	i	i	i	99
Cc1oc(-c2ccc(F)cc2)cc1-c1nn2c(-c3ccoc3C)nnc2s1	i	nt	i	i	i	97
CCOCCCNC(=O)c1ccc2c(c1)N(Cc1ccccc1)C(=O)CS2=O (configuration not stated)	i	28.5	i	i	i	i
SMILES	GASC-1 inh	PfM18AAP inh	Exocytosis inh	SMARCA2 act	beta cell repl	ALR inh
COc1cc(-c2csc(C)n2)ccc1O	i	i	i	i	i	96.1
CC(=O)Nc1ccc(SCC(=O)c2ccc(Br)s2)cc1	i	i	i	i	i	99
O=C(CCCNc1ccccc1)N/N=C/c1cccs1	i	i	i	i	i	98
C[C@H](CO)N1C[C@H](C)[C@@H](CN(C)S(=O)(=O)c2ccccc2)Oc2c(NC(=O)c3ccncc3)cccc2C1=O	i	nt	i	i	i	i
O=C(O)c1ccccc1Nc1cccc(C(F)(F)F)c1	i	i	i	i	i	nt
CC1=C(C#N)C(=O)N(C2CCS(=O)(=O)C2)C(=O)/C1=C\c1ccc(C)o1 (configuration not stated)	i	30	nt	nt	i	i
COC(=O)[C@H](CC(C)C)N(CCCc1cn(Cc2ccc(C)cc2)nn1)S(=O)(=O)c1ccccc1Br	nt	nt	nt	i	nt	nt
Cc1cccnc1C1=NOC(Cc2ccccc2)C(=O)N1Cc1ccc2c(c1)OCO2 (configuration not stated)	nt	nt	i	i	nt	nt
FC(F)(F)c1ccccc1NC(=S)N1CCCC1	i	i	i	i	i	i
COc1ccc(/C=N/Nc2cc(C)nc(NS(=O)(=O)c3ccc(C)cc3)n2)cc1	i	i	i	i	i	i
COc1ccc(CNS(=O)(=O)c2ccccc2Br)c(OC)c1	nt	nt	nt	i	nt	nt
FC(F)(F)c1cc(-c2ccco2)nc(NCc2ccccc2)n1	i	i	i	i	i	98
c1ccc(NCc2ccncc2)cc1	i	i	i	i	i	i
c1ccc(-n2cnc3cc(NCc4ccccn4)ccc32)cc1	i	i	i	i	i	100
CCc1ccc2nc(/N=C(\N)NC(=O)c3ccccc3)nc(C)c2c1	i	i	i	7.9	i	i
CSc1nc(O)c(C(c2cccc([N+](=O)[O-])c2)c2c(O)nc(SC)[nH]c2=O)c(=O)[nH]1	?	i	i	i	i	i
CCOC(=O)N1CCN(C(=O)C[C@@H]2C(=O)N(CCc3ccc(Cl)cc3)/C3=C/CCCCC[C@@]32C(=O)OCC)CC1	nt	nt	nt	i	nt	nt
CCOC(=O)C1(C)/C(=N/Nc2ccc(Cl)cc2)C(=O)C(=O)N1c1ccccc1 (configuration not stated)	i	i	i	i	i	99
Clc1ccc(CSc2ncn[nH]2)cc1	i	i	i	i	i	i
CCn1c(SCC(=O)Nc2nc(-c3ccc(C)cc3)cs2)nnc1-c1ccccc1	i	i	i	i	i	i
O=C(O)c1ccc2c(c1)C(=O)N(CCC1=CCCCC1)C2=O	101.5	i	i	i	i	i
Cc1ccc(CS/C(Nc2ccccc2C)=C(\C#N)C(=O)NCc2ccco2)c(C)c1	i	i	i	i	i	99
COc1ccc(C(C2C(=O)CC(C)(C)CC2=O)C2C(=O)CC(C)(C)CC2=O)cc1CO	i	i	i	i	i	96
Cc1cc(NCc2ccccn2)ccc1Br	i	i	i	i	i	99
O=C(Nc1ccc(O)cc1)c1ccc(C(=O)c2ccccc2)o1	i	i	i	i	i	97
CCn1c(N)c(C(=O)NCCOC)sc1=S	i	i	i	i	i	100
COc1ccc(-n2ccnc(SCC(=O)NC3CCCCC3)c2=O)cc1	i	i	i	nt	i	98
COC(=O)c1sccc1NC(=O)c1ccc(C)cc1	i	i	i	i	i	i
CN(C)c1ccc(/C=N/N=C2/SC(CC(=O)O)C(=O)N2c2ccc(O)cc2)cc1 (configuration not stated)	i	i	i	i	i	97
Cc1[nH]nc2c1C(c1c[nH]c3ccccc13)C(C#N)=C(N)O2 (configuration not stated)	i	i	i	i	i	i
